Assay outcomes from PubChem.
C_diff_HTS: blocks growth of Clostridium difficile. Clostridium difficile clinical isolate growth, OD600, 24 h; stronger effect = lower value. 0.25% of 86,000 active. AID 1259249. growth activity, negative = inhibition, % at 16 µg/mL (by protocol);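 active = mean growth activity at or below -80% and every replicate also at or below -80%; inconclusive = mean at or below -80% but some replicate above -80%; inactive = mean growth activity above -80%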;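 also: 0% = DMSO wells and -100% = levofloxacin 16 µg/mL wells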
T_cruzi_growth-1: T. cruzi proliferation inhibition | 5.9% of 77,000 active | T. cruzi beta-gal in NIH3T3, GalScreen luminescence, 90 h | inhibition, % at 8.34 µM | AID 624255;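 active = mean inhibition above about 93%, with at least 55% of replicates each passing it, limit read from the data, passing the limit was not always enough; inconclusive = only one of those two conditions holds; inactive = neither condition holds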
Pf_Dd2_inh: P. falciparum Dd2 growth inhibition; SYBR Green, 72 h; stronger effect = lower value; 2.3% of 94,000 active; activity change, % at 10 µM; in the data active = activity change below about -80%; inconclusive = no clear call, values can overlap the other calls
T_cruzi_growth-2: inhibitors of T. cruzi proliferation | 72% of 5,600 active | inhibition, % at 8.35 µM | shares compounds with T_cruzi_growth-1 | T. cruzi beta-gal in NIH3T3, GalScreen luminescence, 90 h;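 active = mean replicate inhibition above about 95% and at least 55% of replicates individually reaching it, limit read from the data; inconclusive = only one of the two criteria is met; inactive = neither criterion is met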
T_cruzi_growth-3: inhibitors of T. cruzi proliferation. shares compounds with T_cruzi_growth-1. T. cruzi beta-gal in NIH3T3, GalScreen luminescence, 90 h. inhibition, % at 2.09 µM. 21% of 5,600 active;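 active = mean inhibition above about 95%, with at least 55% of replicates also reaching it, limit read from the data; inconclusive = meets just one of the two conditions; inactive = meets neither condition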;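 also: plate controls were neutral control median for no effect and positive control median for full effect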
3T3_cytotox: kills mouse NIH/3T3 fibroblasts; AID 651742; shares compounds with T_cruzi_growth-1; NIH/3T3 viability, CellTiter-Glo ATP luminescence, 90 h; 14% of 5,600 active; cytotoxicity (signal decrease), % at 8.35 µM;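 active = mean signal decrease across replicates above about 35% based on untreated-well scatter, with enough replicates individually passing, limit read from the data; inconclusive = no rule stated though some were filed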;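 also: 0% = median of neutral control wells and 100% = median of positive control wells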
3T3_cytotox_2: kills mouse NIH/3T3 fibroblasts; shares compounds with T_cruzi_growth-1; NIH/3T3 viability, CellTiter-Glo ATP luminescence, 90 h; inhibition, % at 24.9 µM; 56% of 5,600 active;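 active = mean loss of cell viability signal at or above a set limit, and enough replicates individually reaching it; inconclusive = meets only the mean limit or only the replicate share; inactive = meets neither condition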;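 also: 0% = median of neutral control wells and 100% = median of positive control wells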
Numbers without * were called inactive; ? = inconclusive; . = not tested or not shown; ! = not active in a repeat. Sampled rows, rich in hits. Any-hit rate of the full collection: about 6.8%.

SMILES C_diff_HTS T_cruzi_growth-1 Pf_Dd2_inh T_cruzi_growth-2 T_cruzi_growth-3 3T3_cytotox 3T3_cytotox_2
CC(C)NC(=O)N(C)C[C@@H]1OCCCC[C@H](C)Oc2ccc(NC(=O)Nc3ccc(C(F)(F)F)cc3)cc2C(=O)N([C@@H](C)CO)C[C@@H]1C -9 ? -47 109* 78 12 -1
C[C@@H]1CN([C@H](C)CO)C(=O)c2cccc(NC(=O)C3CC3)c2O[C@@H]1CN(C)C(=O)Nc1ccc2c(c1)OCO2 -2 28 -16 . . . .
C[C@@H]1CCCCO[C@H](CN(C)S(=O)(=O)c2ccccc2)[C@@H](C)CN([C@H](C)CO)C(=O)c2cc(NC(=O)C3CCCCC3)ccc2O1 -6 -7 -54 . . . .
O=C(C[C@H]1C=C[C@@H](NC(=O)C2CCC2)[C@@H](CO)O1)NC1CCC1 0 . -5 . . . .
C[C@H]1CN([C@@H](C)CO)S(=O)(=O)c2ccc(C#CC3CC3)cc2O[C@H]1CN(C)C(=O)c1ccncc1 -10 110* -49 96* 81 13 30*
O=C(Nc1cccc(F)c1)N[C@@H]1CC[C@H](CCNS(=O)(=O)c2cccc(Cl)c2)O[C@H]1CO . 115* -88* -27 -10 -20 -8
C[C@H]1CN([C@@H](C)CO)C(=O)c2c(c3ccccc3n2C)-c2ccccc2CO[C@@H]1CN(C)Cc1ccccc1 2 . -77 . . . .
C[C@@H]1CN([C@H](C)CO)C(=O)c2cc(C#Cc3ccccn3)cnc2O[C@H]1CN(C)Cc1cncnc1 1 104* 10 107* 55 13 18
COCC(=O)N1CCCCN2[C@H](CO)[C@@H](c3ccc(C#Cc4ccc(OC)cc4)cc3)[C@H]2C1 -20 92 6 . . . .
COc1ccc(S(=O)(=O)Nc2ccc3c(c2)C(=O)N([C@H](C)CO)C[C@@H](C)[C@@H](CN(C)S(=O)(=O)c2ccc(Cl)cc2)OCCCC[C@H](C)O3)cc1 -3 99* -72 102* ? -32 1
C[C@@H]1CN([C@@H](C)CO)S(=O)(=O)c2ccc(Br)cc2O[C@@H]1CN(C)S(=O)(=O)c1ccccc1 25 . 8 . . . .
CO[C@@H]1CN(C)C(=O)c2cc(NC(=O)c3cc(C)on3)ccc2OC[C@@H](C)N(C(=O)C2CC2)C[C@@H]1C -3 6 13 . . . .
COc1ccc2c3c(n(C)c2c1)[C@H](CO)N(C(=O)CC1CC1)CC31CN(C(=O)C2CC2)C1 . . 8 . . . .
CC(C)CC#Cc1ccc2c(c1)O[C@H](CN(C)C(=O)c1ccccc1F)[C@@H](C)CN([C@H](C)CO)S2(=O)=O 12 88* -82* 103* 58 -14 97*
COc1cccc(C#Cc2ccc([C@H]3[C@H](C#N)N(C(=O)C4CC4)[C@H]3CO)cc2)c1 -3 104* -39 106* 76 6 42*
C[C@H](CO)N1C[C@H](C)[C@H](CN(C)Cc2ccc(C(=O)O)cc2)Oc2c(NC(=O)c3cnccn3)cccc2C1=O 1 1 2 . . . .
COc1cccc(-c2ccc3c(c2)O[C@H](CN(C)Cc2ccncc2)[C@@H](C)CN([C@@H](C)CO)S3(=O)=O)c1 1 . 16 . . . .
CN1c2ccc(-c3ccccc3)cc2[C@@H]2[C@@H](CCN2C(=O)c2ccncc2)[C@H]1CO -7 86 13 . . . .
CO[C@H]1CN(C)C(=O)c2ccc(NS(C)(=O)=O)cc2OC[C@@H](C)N(C(=O)CN(C)C)C[C@@H]1C . -35 28 . . . .
Cc1ccc(S(=O)(=O)N(C)C[C@H]2Oc3ccc(NC(=O)Cc4ccccc4)cc3C(=O)N([C@@H](C)CO)C[C@@H]2C)cc1 -7 29 -58 . . . .
COCC(=O)NC[C@@H]1[C@H](c2ccc(C3=CCCC3)cc2)[C@@H](CO)N1C(C)=O -10 108* 10 -26 -22 -2 -2
Cc1ccc(S(=O)(=O)N(C)C[C@H]2OCCCC[C@H](C)Oc3ccc(NC(=O)Nc4ccccc4)cc3C(=O)N([C@@H](C)CO)C[C@@H]2C)cc1 6 111* -83* 101* 107* -24 3
C[C@@H]1CN([C@H](C)CO)C(=O)c2cccc(NC(=O)Nc3cccc4ccccc34)c2O[C@H]1CN(C)S(=O)(=O)c1ccc(Cl)cc1 -13 21 5 . . . .
COCC(=O)N1[C@@H]2CN(C)c3ccccc3[C@@H]2[C@@H]1CO 2 -7 -1 . . . .
C[C@H]1CN([C@@H](C)CO)C(=O)c2cccc(NC(=O)C3CCOCC3)c2O[C@H]1CN(C)Cc1ccc(C(=O)Nc2ccccc2N)cc1 -2 83 4 . . . .
SMILES C_diff_HTS T_cruzi_growth-1 Pf_Dd2_inh T_cruzi_growth-2 T_cruzi_growth-3 3T3_cytotox 3T3_cytotox_2
C[C@H](CO)N1C[C@H](C)[C@H](CN(C)C(=O)Nc2cccc3ccccc23)Oc2ccc(NC(=O)Cn3cnnn3)cc2CC1=O -12 -22 -1 . . . .
O=C(C[C@@H]1CC[C@H]2[C@@H](COC[C@H](O)CN2C(=O)Nc2ccc(Cl)cc2)O1)NCCc1ccncc1 9 128* 8 87 61 9 11
COc1cccc(-c2ccc3c(c2)O[C@@H](CN(C)C(=O)C2CC2)[C@H](C)CN([C@H](C)CO)S3(=O)=O)c1 . 71 -31 . . . .
C[C@@H]1CN([C@@H](C)CO)C(=O)Cc2cc(NS(=O)(=O)c3cccs3)ccc2O[C@@H]1CN(C)Cc1ccc(C(=O)Nc2ccccc2N)cc1 10 40 -68 . . . .
C[C@@H]1CCCCO[C@@H](CN(C)Cc2ccc3c(c2)OCO3)[C@@H](C)CN([C@H](C)CO)C(=O)c2cc(NC(=O)Nc3ccc(F)cc3)ccc2O1 6 97* -13 114* 30 11 -6
C[C@@H]1CCCCO[C@H](CN(C)Cc2ccc3c(c2)OCO3)[C@H](C)CN([C@@H](C)CO)C(=O)c2cc(NC(=O)Nc3cccc4ccccc34)ccc2O1 20 116* -78 92 103* 24 103*
CS(=O)(=O)N1CC2(C1)[C@H](c1ccccc1)[C@H](CO)N2Cc1ccccn1 0 . -2 . . . .
Cc1ccccc1S(=O)(=O)N1CCCCN2[C@H](C1)[C@@H](c1ccc(-c3cncnc3)cc1)[C@@H]2CO -2 78 -10 . . . .
CN1C(=O)c2cc(NC(=O)c3ccc(F)c(F)c3)ccc2OC[C@H]2O[C@H](CC(=O)N[C@H]3CCN(Cc4ccccc4)C3)CC[C@H]21 1 102* . 107* 65 5 22
CNC[C@@H]1OCCCC[C@@H](C)Oc2ccc(NC(=O)NC3CCCCC3)cc2C(=O)N([C@@H](C)CO)C[C@H]1C 3 6 . . . . .
Cc1ccc(-c2ccc3c(c2)O[C@@H](CN(C)C(=O)C2CC2)[C@@H](C)CN([C@@H](C)CO)S3(=O)=O)cc1 . 67 -26 . . . .
